These results are taken from PubChem BioAssay.

Assay [1] in a line: optical density shifts of acrAB sulA E. coli – strain DRC41, OD650, 48 h, E. coli filamentation inducer project, primary screen (AID 1152).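 Note: E. coli MC1000 strain DRC41 lacking acrAB efflux pump and sulA.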 Particulars: higher = more signal, called active from +8 up or from −8 down.
The nature of assay [2]: probe aLefty1 binding on compound microarray – biochemical, small-molecule microarray, 635/667 nm fluorescence, primary screen (AID 1153).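 Note: score merges spot fluorescence with signal-to-noise ratio from the scanned slide images.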 The following applies: higher = more signal.
Assay [3] can be described thus: plasmodial surface anion channel blockers, osmotic lysis – cell-based, P. falciparum Indochina, OD700, 1 h, primary screen (AID 1154). The following applies: P. falciparum Indochina infected RBC osmotic lysis, higher = more signal, called active from +8 up or from −8 down.
Assay [4] is described as follows: plasmodial surface anion channel blockers, osmotic lysis – cell-based, P. falciparum Indochina, OD700, 2 h, primary screen (AID 1155).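 Note: lysis reports solute entry through the parasite surface anion channel PSAC.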 The following applies: P. falciparum Indochina infected erythrocytes, higher = more signal, called active from +8 up or from −8 down.
Assay [5] is described as follows: changes in parasitized red cell lysis, either direction – P. falciparum Indochina, OD700, 3 h, PSAC antagonist project, primary screen (AID 1156). The following applies: P. falciparum-infected erythrocytes, osmotic lysis, higher = more signal, called active from +8 up or from −8 down.
The nature of assay [6]: plasmodial surface anion channel blockers, osmotic lysis – cell-based, P. falciparum Indochina, OD700, 18 h, primary screen (AID 1157). The following applies: P. falciparum Indochina infected erythrocytes, osmotic lysis OD700, 18 h; higher = more signal, called active from +8 up or from −8 down.
The nature of assay [7]: S6 kinase pathway phospho-S6 level changes – cell-based, A549, cytoblot, luminescence, serum-stimulated, primary screen (AID 1158).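 Note: serum-stimulated A549 lung adenocarcinoma cells; signal is phosphorylated S6 detected by cytoblot immunostaining with HRP secondary.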 Particulars: 5 h, higher = more signal.
Assay [8] deals with NADPH oxidase 2 (Homo sapiens) (UniProt P04839). As to the kind of experiment: compounds shifting NOX2 Amplex Red fluorescence – cell-based, HEK293-NOX2, PMA-stimulated, NOX inhibitor project, primary screen (AID 1159). Note: test concentration not given here. Particulars: 45 min, higher = more signal, called active from +8 up or from −8 down.
In assay [9] the target is NADPH oxidase 4 (Homo sapiens) (UniProt Q9NPH5). As to the kind of experiment: compounds shifting NOX4 Amplex Red fluorescence – cell-based, HEK293-NOX4, tetracycline-induced, NOX inhibitor project, primary screen (AID 1160). The following applies: HEK293-NOX4, Amplex Red H2O2 fluorescence, 45 min; higher = more signal, called active from +8 up or from −8 down.
Assay [10] addresses NADPH oxidase 5 (Homo sapiens) (UniProt Q96PH1). Briefly: compounds shifting NOX5 Amplex Red fluorescence – cell-based, HEK293-NOX5, NOX inhibitor project, primary screen (AID 1161). Particulars: HEK293-NOX5, ionomycin, 45 min, higher = more signal.
Assay [11] is described as follows: compound effects on lung adenocarcinoma cell viability – A549, calcein-AM fluorescence, 48 h, basal, profiling panel (AID 1162). Note: test concentration not given here. The following applies: higher = more signal.
A short description of assay [12]: compound effects on differentiated 3T3-L1 adipocyte viability – cell-based, 3T3-L1 adipocytes, calcein-AM fluorescence, 48 h, basal, profiling panel (AID 1163). Note: test concentration not given here. Particulars: 3T3-L1 adipocytes viability, higher = more signal.
A short description of assay [13]: compound effects on hepatocellular carcinoma cell viability – HepG2, calcein-AM fluorescence, 48 h, basal, profiling panel (AID 1164). Note: test concentration not given here. The following applies: higher = more signal.
Assay [14] can be described thus: compound effects on multiple myeloma cell viability – MM1S, calcein-AM fluorescence, 48 h, basal, profiling panel (AID 1165).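 Note: viability of MM1S multiple myeloma cells under basal unstimulated conditions; test concentration not given here.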 Particulars: higher = more signal.
Assay [15] in a line: calcein-AM signal in unstimulated myeloma cells – cell-based, calcein-AM fluorescence, 48 h, PK04 Diversity Set, profiling panel (AID 1166).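 Note: cells grown under basal conditions without added stimulus; test concentration not given here.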 Particulars: RPMI8226 myeloma viability, higher = more signal.
A short description of assay [16]: JC-1 mitochondrial signal, unstimulated HepG2 cells – cell-based, JC-1 fluorescence, 24 h, 100 nL compound, profiling panel (AID 1167). Note: test concentration not given here. The following applies: HepG2 mitochondrial potential, higher = more signal.
The nature of assay [17]: JC-1 mitochondrial signal, unstimulated adipocytes – cell-based, JC-1 fluorescence, 3T3-L1 adipocytes, 24 h, 100 nL compound, profiling panel (AID 1168). Note: test concentration not given here. Particulars: JC-1 mitochondrial fluorescence, higher = more signal, called active from +8 up or from −8 down.
Assay [18] is described as follows: JC-1 mitochondrial signal, unstimulated myeloma cells – cell-based, JC-1 fluorescence, RPMI8226, 24 h, 100 nL compound, profiling panel (AID 1169). Note: test concentration not given here. The following applies: JC-1 mitochondrial potential fluorescence, higher = more signal.
Assay [19] is described as follows: JC-1 mitochondrial signal, unstimulated MM1S myeloma – cell-based, JC-1 fluorescence, 24 h, 100 nL compound, profiling panel (AID 1170). Note: test concentration not given here. Particulars: MM1S mitochondrial potential, higher = more signal.
Assay [20] in a line: resazurin metabolic signal in A549 cells – cell-based, resazurin fluorescence, 24 h, PK04 Diversity Set, profiling panel (AID 1171). Note: test concentration not given here. Particulars: A549 viability, higher = more signal, called active from +8 up or from −8 down. (In general: Alamar Blue is a resazurin reagent that responds to reducing activity.)

Structures are written as SMILES. Values joined by “and” are separate entries in the source; they are usually repeats but may differ in a detail not shown here. Equal values may be shown once. Active and inactive are the calls of the source.

NADPH oxidase 4 (Homo sapiens), sequence (Q9NPH5 whole entry, looked up): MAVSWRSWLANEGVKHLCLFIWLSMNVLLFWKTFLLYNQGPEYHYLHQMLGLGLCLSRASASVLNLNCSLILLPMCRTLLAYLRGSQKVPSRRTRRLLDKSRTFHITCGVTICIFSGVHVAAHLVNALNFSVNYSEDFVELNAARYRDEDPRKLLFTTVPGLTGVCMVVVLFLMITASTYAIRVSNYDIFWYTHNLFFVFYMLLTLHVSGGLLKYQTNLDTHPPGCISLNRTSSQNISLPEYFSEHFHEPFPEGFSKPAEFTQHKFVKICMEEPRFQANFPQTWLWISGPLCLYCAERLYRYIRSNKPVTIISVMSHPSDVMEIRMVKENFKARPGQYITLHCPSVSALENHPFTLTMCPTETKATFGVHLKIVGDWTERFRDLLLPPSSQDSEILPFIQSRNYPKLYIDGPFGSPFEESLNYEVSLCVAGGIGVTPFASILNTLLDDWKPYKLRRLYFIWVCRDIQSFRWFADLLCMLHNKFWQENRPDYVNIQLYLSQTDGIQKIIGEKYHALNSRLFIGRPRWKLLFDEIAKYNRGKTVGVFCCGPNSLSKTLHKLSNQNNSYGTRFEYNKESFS
NADPH oxidase 5 (Homo sapiens), sequence (Q96PH1 whole entry, looked up): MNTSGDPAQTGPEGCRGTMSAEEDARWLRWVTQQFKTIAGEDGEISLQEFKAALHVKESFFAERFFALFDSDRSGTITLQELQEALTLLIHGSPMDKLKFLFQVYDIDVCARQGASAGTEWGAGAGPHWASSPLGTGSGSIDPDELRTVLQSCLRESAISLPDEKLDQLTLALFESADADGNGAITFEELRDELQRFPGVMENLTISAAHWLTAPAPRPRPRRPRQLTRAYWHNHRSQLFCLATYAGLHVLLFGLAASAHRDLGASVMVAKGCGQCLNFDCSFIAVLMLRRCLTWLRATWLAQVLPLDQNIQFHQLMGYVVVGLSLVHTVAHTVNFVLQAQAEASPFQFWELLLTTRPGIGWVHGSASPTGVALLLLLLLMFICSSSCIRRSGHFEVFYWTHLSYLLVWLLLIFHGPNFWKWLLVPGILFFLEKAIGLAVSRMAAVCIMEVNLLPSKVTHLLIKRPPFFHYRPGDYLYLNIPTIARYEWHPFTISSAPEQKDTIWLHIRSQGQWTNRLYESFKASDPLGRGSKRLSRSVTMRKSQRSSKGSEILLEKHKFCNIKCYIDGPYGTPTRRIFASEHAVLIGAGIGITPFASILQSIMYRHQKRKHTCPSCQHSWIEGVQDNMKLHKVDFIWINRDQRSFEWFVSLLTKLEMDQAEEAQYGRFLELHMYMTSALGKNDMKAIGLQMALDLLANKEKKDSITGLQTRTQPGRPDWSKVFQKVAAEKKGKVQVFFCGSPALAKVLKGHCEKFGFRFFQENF
NADPH oxidase 2 (Homo sapiens), sequence (P04839 whole entry, looked up): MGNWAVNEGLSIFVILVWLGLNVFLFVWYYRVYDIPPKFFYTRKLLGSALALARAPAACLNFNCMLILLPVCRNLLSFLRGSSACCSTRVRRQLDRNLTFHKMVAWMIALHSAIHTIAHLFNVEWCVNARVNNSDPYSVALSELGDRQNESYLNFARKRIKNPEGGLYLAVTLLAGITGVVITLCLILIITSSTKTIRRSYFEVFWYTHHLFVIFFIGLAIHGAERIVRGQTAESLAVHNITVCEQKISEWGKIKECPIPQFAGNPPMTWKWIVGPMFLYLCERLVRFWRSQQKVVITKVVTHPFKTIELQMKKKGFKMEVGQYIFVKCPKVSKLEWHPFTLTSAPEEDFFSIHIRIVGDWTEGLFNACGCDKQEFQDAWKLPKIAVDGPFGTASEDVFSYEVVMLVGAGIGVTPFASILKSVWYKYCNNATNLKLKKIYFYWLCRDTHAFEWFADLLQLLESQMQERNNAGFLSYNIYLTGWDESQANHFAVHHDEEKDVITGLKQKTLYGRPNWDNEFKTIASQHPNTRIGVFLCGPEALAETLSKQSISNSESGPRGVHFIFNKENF

With `CO[C@H]1COC(=O)CC=C[C@H](C)[C@H](OC)COC(=O)[C@@H](C)COC(=O)CC=C[C@@H]1C`, the z-score in [1] is 0.462 (inactive) and 0.63 (inactive); in assay [3], -0.267 (inactive) and 0.565 (inactive); in assay [4] it was -0.162 (inactive) and -0.455 (inactive); in assay [5], -0.146 (inactive) and 0.4 (inactive); in assay [6], -0.0153 (inactive) and 0.179 (inactive); in assay [7] it was -0.0498 and 0.833. Moreover, the z-score in assay [8] is 0.282 (inactive) and 1.16 (inactive); in assay [9] it was 0.201 (inactive) and 0.589 (inactive); in assay [10], -0.26 and 0.25; in assay [11], -0.26 and 0.27; in assay [12], 0.0599 and 0.0256; in assay [13], 0.0517 and 1.24. Moreover, the z-score in assay [14] is 0.183 and 0.0455; in [15], -0.409 and 0.728; in assay [16], 0.152 and 1.09; in [17] it was -0.317 (inactive) and 0.125 (inactive); in assay [18], -0.429 and 0.0879; in assay [19], 0.688 and 0.438. For the same compound, the z-score in [20] is 0.211 (inactive) and -0.379 (inactive). The composite z-score in [2] was -0.294 and -0.193.
Turning to `CO[C@@H]1COC(=O)CC=C[C@H](C)[C@@H](NS(=O)(=O)c2ccc(C)cc2)COC(=O)CC=C[C@@H]1C`, the z-score in [1] was 0.578 (inactive) and 0.567 (inactive); in [3] it was 0.614 (inactive) and 0.595 (inactive); in assay [4], 0.281 (inactive) and -0.12 (inactive); in assay [5] it was -0.153 (inactive) and 0.571 (inactive); in assay [6] it was 0.401 (inactive) and 0.367 (inactive); in assay [7] it was -0.3 and -0.484. Moreover, the z-score was 0.0381 (inactive) and 0.541 (inactive) in assay [8]; 0.724 (inactive) and 0.493 (inactive) in [9]; 0.423 and 0.277 in assay [10]; 0.725 and -1.15 in assay [11]; -0.779 and -0.0305 in assay [12]; 0.515 and -1.42 in assay [13]. Besides, the z-score in assay [14] was 0.317 and 0.286; in assay [15] it was -0.0273 and 0.0878; in assay [16], 0.651 and -0.353; in assay [17], -0.162 (inactive) and -1.02 (inactive); in assay [18], -0.235 and 0.237; in assay [19], 0.654 and -0.385. The z-score in assay [20] was -0.512 (inactive) and 1.4 (inactive). The composite z-score in assay [2] is -0.186 and 0.0492.
As for `CCOC(=O)C[C@H]1[C@H](OC(=O)c2ccccc2-c2ccccc2)[C@@H](NC(=O)Cc2ccc(OC)cc2)c2cc(OCCCO)ccc2N1C(=O)c1ccc2ccccc2n1`, the z-score is 2.19 (inactive) and 1.32 (inactive) in assay [1]; 3.8 (inactive) and 1.18 (inactive) in [3]; 0.674 (inactive) and 0.879 (inactive) in [4]; 0.366 (inactive) and -0.295 (inactive) in [5]; 0.329 (inactive) and 0.627 (inactive) in assay [6]; 0.661 and 0.0515 in assay [7]. The z-score in assay [8] was -0.488 (inactive) and 1.54 (inactive); in assay [9], 0.946 (inactive) and 0.859 (inactive); in [10], 0.365 and 0.0653; in [11], 0.637 and 1.07; in assay [12], 1.49 and 0.317; in [13] it was 0.633 and 0.244. Moreover, the z-score in assay [14] was 0.218 and 0.868; in assay [15] it was -0.765 and -0.644; in assay [16] it was 3.65 and 1.61; in assay [17], 0.611 (inactive) and 0.669 (inactive); in assay [18], 0.257 and -0.354; in assay [19] it was 0.82 and 0.248. The z-score in [20] is 1.26 (inactive) and 0.555 (inactive). Also, in [2], the composite z-score is -0.012 and -0.0186.
`CO[C@H]1COC(=O)CC=C[C@@H](C)COC(=O)[C@@H](OCc2ccccc2)C=C[C@@H]1C`: the z-score was 1.08 (inactive) in assay [1]; 1 (inactive) in [3]; -0.104 (inactive) in assay [4]; 0.362 (inactive) in assay [5]; -0.0412 (inactive) in [6]; 0.21 in assay [7]. For the same compound, the z-score in assay [8] was 0.46 (inactive); in assay [9] it was 1.19 (inactive); in assay [10], 0.308; in assay [11], 0.497; in assay [12], 0.146; in [13], 0.835. For the same compound, the z-score is 0.301 in assay [14]; 0.608 in assay [15]; 0.952 in assay [16]; -0.0508 (inactive) in assay [17]; -0.442 in assay [18]; -0.414 in assay [19]. For the same compound, the z-score in assay [20] was -0.34 (inactive). The compound also gave a composite z-score in [2] of -0.334.
On to `COC(=O)[C@@]1(Cc2ccc(F)cc2)[C@H]2c3cc(C(=O)N4CCCC4)n(Cc4c(CO)[nH]cc(C)c4=O)c3C[C@H]2CN1C(=O)c1ccccc1`, for which the z-score in [1] is -1.7 (inactive) and -1.76 (inactive); in [3], 1.02 (inactive) and 1.15 (inactive); in [4] it was 0.148 (inactive) and 0.543 (inactive); in assay [5] it was 0.63 (inactive) and 0.306 (inactive); in [6] it was 0.398 (inactive) and 0.57 (inactive); in assay [7] it was -0.52 and -0.213. Also, the z-score is 0.636 (inactive) and 0.617 (inactive) in assay [8]; -1.58 (inactive) and -0.346 (inactive) in assay [9]; -2.05 and -0.222 in assay [10]; -1.51 and -0.994 in [11]; 0.284 and -0.41 in [12]; -0.272 and -0.426 in assay [13]. The z-score in assay [14] is -1.2 and -0.26; in assay [15], -1.34 and -0.473; in assay [16] it was 1.07 and 0.498; in [17] it was -0.217 (inactive) and -1.18 (inactive); in assay [18], -0.409 and 0.893; in assay [19] it was 0.1 and 0.277. The z-score in assay [20] is -0.133 (inactive) and 2.11 (inactive). Also, the composite z-score in assay [2] is 1.63 and 0.0811.
`CC(C)=NO[C@@H](C)c1cc(-c2c(C)cc(C)cc2C)no1`: the z-score in assay [1] is -2.27 (inactive); in assay [3], 0.944 (inactive); in assay [4], 0.371 (inactive); in assay [5], 1.37 (inactive); in [6], -1.23 (inactive); in assay [7] it was 0.702. Also, the z-score in assay [8] was -0.639 (inactive); in [9] it was -1.28 (inactive); in assay [10], -1.13; in [11] it was -0.846; in assay [12], 0.38; in assay [13], -0.242. For the same compound, the z-score in assay [14] is -0.309; in assay [15], -0.416; in assay [16], -0.182; in assay [17] it was 0.478 (inactive); in assay [18] it was -0.328; in assay [19] it was -0.39. For the same compound, the z-score in [20] is 0.0477 (inactive). In assay [2], this compound had a composite z-score of -0.278.
